# According to publication PMC4336329 (PLoS ONE, 2015):
# About 14,000 (4.5%) of roughly 310,000 compounds showed an effect of 50% or more. The effect is printed as a negative number. The entries come from a sample that favours strong results as a whole.
# Target: human ether-à-go-go-related gene (hERG) potassium channel (human, UniProt Q12809)
# Test: primary screen, population patch clamp on CHO cells stably expressing hERG; higher = less effect of the substance
# 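Also: peak tail current of the secondary pulse compared with the same well before compound.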
# human ether-à-go-go-related gene (hERG) potassium channel, sequence (Q12809 whole entry, looked up): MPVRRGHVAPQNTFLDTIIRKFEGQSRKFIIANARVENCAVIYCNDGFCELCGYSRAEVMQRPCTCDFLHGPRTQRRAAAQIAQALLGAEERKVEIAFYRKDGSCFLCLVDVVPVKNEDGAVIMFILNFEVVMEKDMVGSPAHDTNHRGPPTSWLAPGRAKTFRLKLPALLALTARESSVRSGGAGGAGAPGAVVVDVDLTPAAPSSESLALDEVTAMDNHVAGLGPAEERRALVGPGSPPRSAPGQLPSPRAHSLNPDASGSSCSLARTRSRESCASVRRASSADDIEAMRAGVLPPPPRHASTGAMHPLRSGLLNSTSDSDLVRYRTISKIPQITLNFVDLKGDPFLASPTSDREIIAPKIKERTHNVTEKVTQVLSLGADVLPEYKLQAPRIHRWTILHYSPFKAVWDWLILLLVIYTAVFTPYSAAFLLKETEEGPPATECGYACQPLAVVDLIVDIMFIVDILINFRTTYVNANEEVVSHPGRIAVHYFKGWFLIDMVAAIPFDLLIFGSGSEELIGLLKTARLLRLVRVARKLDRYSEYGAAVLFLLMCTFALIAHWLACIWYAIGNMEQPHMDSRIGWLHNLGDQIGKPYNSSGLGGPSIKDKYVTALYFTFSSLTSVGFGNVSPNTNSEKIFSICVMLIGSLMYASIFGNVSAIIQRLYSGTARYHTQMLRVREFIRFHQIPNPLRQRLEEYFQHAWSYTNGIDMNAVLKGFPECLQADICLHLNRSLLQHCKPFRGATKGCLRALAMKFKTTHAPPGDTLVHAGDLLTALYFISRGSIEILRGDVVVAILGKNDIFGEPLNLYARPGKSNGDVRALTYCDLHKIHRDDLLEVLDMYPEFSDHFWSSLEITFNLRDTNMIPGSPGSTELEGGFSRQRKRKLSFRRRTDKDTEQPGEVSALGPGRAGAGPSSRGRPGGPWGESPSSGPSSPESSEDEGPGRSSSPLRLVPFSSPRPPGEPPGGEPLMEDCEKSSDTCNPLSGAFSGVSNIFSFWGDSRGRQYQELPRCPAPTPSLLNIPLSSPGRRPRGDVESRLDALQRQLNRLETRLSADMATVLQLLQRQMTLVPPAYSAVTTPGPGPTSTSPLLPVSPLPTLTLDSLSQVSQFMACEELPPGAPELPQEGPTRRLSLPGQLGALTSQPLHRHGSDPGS
row,Compound,"hERG current change (%, negative = inhibition) at 10uM [%]"
1,COc1ccc(/C=C/C(=O)Nc2ccccc2)cc1S(=O)(=O)N1CCOCC1,-52.2
2,N/C(=N\OC(=O)COc1ccc2ccccc2c1Br)c1ccncc1,5.98
3,c1ccc(Nc2nc(N3CCNCC3)nc(N3CCOCC3)n2)cc1,-43
4,Cc1cc(N2CCN(C(c3ccccc3)c3ccccc3)CC2)n2ncnc2n1,-5.7
5,COc1cc(C(=O)N(C)CCOc2ccc(C)cc2)ccc1OC1CCN(C(C)=O)CC1,8.41
6,COc1ccc(C(=O)N2CCN(c3cccc(Cl)c3)CC2)c(OC)c1,-44.6
7,O=C(O)CCCC(=O)OCCCCc1cccs1,-2.23
8,Cc1cccn2c(=O)c3cc(C(=O)NCc4ccco4)c(=N)n(CCc4ccccc4)c3nc12,-76.5
9,COc1ccc(N(C)C(=O)c2cnc(N3CCN(c4ncccn4)CC3)c3ccccc23)cc1,-11.8
10,CC(=O)n1cc([C@@H]2C=C(C(=O)NCc3ccccc3)O[C@H](OCCCCO)C2)c2ccccc21,-78.3
11,O=C(COC(=O)c1cccc(S(=O)(=O)N2CCOCC2)c1)Nc1ncc(Cl)cc1Cl,-13.4
12,CCC(CC)COC(=O)C(C#N)c1nc2ccccc2nc1N1CCOCC1 (stereo not drawn),-7.91
13,COc1ccc2nc(C)cc(SCC(=O)N/N=C/c3c(OC)ccc4ccccc34)c2c1,12.8
14,O=C(c1ccccc1F)N1CCN(c2ccc([N+](=O)[O-])c(N3CCOCC3)c2)CC1,14.2
15,CCc1ccc(-c2nc(SCC(=O)NC3CCS(=O)(=O)C3)n[nH]2)cc1 (stereo not drawn),4.84
16,COc1ccc(CN2CCN(C(=O)Cn3nc(C(=O)O)c4ccccc4c3=O)CC2)cc1F,-37.4
17,COc1ccccc1NC(=O)c1cc(-c2ccc(C)o2)nc2ccccc12,-60.7
18,CCC(C)[C@H](NC(=O)NCc1ccccc1Cl)C(=O)OC (stereo partly drawn),12
19,Cc1ccc2oc(=O)c3cc(C(=O)NCCCN4CCCCCC4)sc3c2c1,-40.2
20,Cn1ccc(NC(=O)c2ccc(Cl)cc2Cl)n1,7.79

row,Compound,"hERG current change (%, negative = inhibition) at 10uM [%]"
1,CCOc1cc(N2CCOCC2)c(OCC)cc1NC(=O)CN1C(=O)C2CC=CCC2C1=O (stereo not drawn),-8.84
2,N#Cc1ccc(Oc2ccc(S(=O)(=O)N3CCCC3)cn2)cc1,-35.8
3,CC(C)c1nc(SCC(=O)NCc2ccccc2)n[nH]1,2.8
4,CCOCCCNC(=O)C(NC(=O)c1ccccc1O)c1ccccc1 (stereo not drawn),7.92
5,COc1ccccc1NC(=O)c1ccc(Br)c(S(=O)(=O)N2CCCC2)c1,-2.36
6,O=C1CN(C(=O)c2ccc(Br)o2)C(c2ccccc2)c2cc(Br)ccc2N1 (stereo not drawn),-23.6
7,CCc1ccc2oc(C(=O)N3CCN(c4ccc(OC)cc4)CC3)cc(=O)c2c1,-36.7
8,C/C(=N\NC(=O)c1cc(-c2ccc(O)cc2)nc2ccccc12)c1cccnc1,11.7
9,COc1ccc2cc(Br)ccc2c1CC(=O)N(C)C,10.7
10,CCCCCCCN1C(N(C)C)=NC[C@@H]1Cc1ccccc1,-80.1
11,CN(C)CCC(O)c1ccccc1 (stereo not drawn),9.45
12,C=CCn1c(SCC(=O)Nc2ccc3c(c2)OCO3)nnc1-c1ccccc1OC,-7.02
13,Cn1cnnc1SCC(=O)c1ccc(O)c(O)c1,18.7
14,Cc1ccc(S(=O)(=O)N(CC(=O)Nc2cccnc2)c2ccc(Br)cc2)cc1,-50.3
15,C[C@@H](CSc1ccc(Br)cc1)CN1CC[C@H](O)CCC1=O,-12
16,c1cnc2ccc(-c3ccc4ncccc4c3)cc2c1,-5.61
17,Cc1ccc(C(=O)N2CCC3(CC2)NCCc2[nH]cnc23)cc1,-53.9
18,COc1ccc(/C=C(/NC(=O)c2ccccc2)C(=O)NCCCn2ccnc2)cc1OC,19
19,Cc1cccc(OCC(O)Cn2c(N3CCCCC3)nc3c2c(=O)n(C)c(=O)n3C)c1 (stereo not drawn),-13.7
20,N#Cc1ccc(CN2CCN(C(=O)Cn3nc(C(N)=O)c4ccccc4c3=O)CC2)cc1,-70

row,Compound,"hERG current change (%, negative = inhibition) at 10uM [%]"
1,O=C1c2ccccc2C(=O)C1c1ccc2ccccc2n1,-13.4
2,CCn1cc(CN2CCC(C(=O)Nc3cccc(-c4cccc(OC)c4)c3)CC2)c(C)n1,-46.3
3,CC(C)CC(NC(=O)C1CCC(C)CC1)C(=O)NCc1ccccn1 (stereo not drawn),18
4,COc1ccc(NC(=O)CC2(CC(=O)O)CCCC2)cn1,16.7
5,COc1cccc(Nc2ncnc3sc(C)cc23)c1.Cl,-8.64
6,O=C(CO/N=C/c1ccccc1OC(F)F)NCc1cccs1,-12.9
7,CCOC(=O)C1CCCN(C/C=C/c2ccccc2[N+](=O)[O-])C1 (stereo not drawn),-68.2
8,CCCCOc1ccc(/C(O)=C2/C(=O)C(=O)N(CCCOC)C2c2ccncc2)cc1 (stereo not drawn),18.2
9,CCN1/C(=C/C=C/C=C/C=C/c2sc3ccccc3[n+]2CC)Sc2ccccc21.[I-],-49.5
10,Cc1ccc(-c2noc(-c3ccccc3C(=O)N3CCCC3)n2)cc1,-32.3
11,O=C(c1cccc(S(=O)(=O)N2CCOCC2)c1)N1CCN(c2ccccc2)CC1,-15.7
12,CCOC(=O)C1(Cc2cccc(OC)c2)CCN(Cc2cccn2-c2ccccn2)CC1,-74.8
13,CCCc1cc(=O)oc2cc(C)cc(OCC(=O)NCCCn3ccnc3)c12,-76.4
14,Cc1cc(S(=O)(=O)NCC(C)C)ccc1OCC(=O)NCc1ccccn1,-22.8
15,O=S(=O)(c1ccc(Br)cc1)N1CCN=C1SCc1cccc(F)c1,8.08
16,CCOc1ccc(C(CC(=O)O)NC(=O)COc2ccccc2OC)cc1OC (stereo not drawn),26.4
17,Cc1cc(C)cc(N2C(=O)CC(N(C(=O)c3ccco3)c3cc(C)cc(C)c3)C2=O)c1 (stereo not drawn),12.8
18,CC(OC(=O)c1cccc(S(=O)(=O)Nc2ccccc2F)c1)C(=O)NCc1ccc2c(c1)OCO2 (stereo not drawn),12.8
19,COc1ccc(OC)c(S(=O)(=O)NCC(c2ccc(F)cc2)N2CCN(C)CC2)c1 (stereo not drawn),-33.8
20,CCCn1c2ccccc2c2cnn(CC(=O)NCCCN3C(C)CCCC3C)c(=O)c21 (stereo not drawn),-41.8
